M1 antag – antagonists of rat M1 muscarinic receptor; 64,000 tested, 3.4% active; B-score at 10 µM; CHO-M1 cells, Fluo-4 calcium, ACh EC80 antagonist mode; active compounds read low; Muscarinic acetylcholine receptor M1 (Rattus norvegicus), P08482;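 active = calcium fluorescence response, raw or row-and-column corrected B-score, differing from the plate sample mean either way at a set confidence level, mostly lower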
M1 ag – M1 muscarinic receptor agonists, primary screen, CHO-M1 cells, Fluo-4 calcium, agonist mode. Muscarinic acetylcholine receptor M1. Fluo-4 calcium fluorescence; active compounds read high. B-score at 10 µM. 64,000 tested, 3% active;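 active = fluorescence rise, raw or as B-score row- and column-corrected plate score, outside the 99.7% band of its plate's samples, either direction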
Cav32 inh – Cav3.2 calcium influx blockers – cell-based, Fluo-4 calcium fluorescence, FDSS, MLSMR library, primary screen. Voltage-dependent T-type calcium channel subunit alpha-1H (Homo sapiens), O95180. Cav3.2-expressing cells; active compounds read low. B-score at 10 µM. 100,000 tested, 4% active;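 active = single-dose well whose peak fluorescence ratio is a statistical outlier from its plate by either plate-standardised score or position-corrected B-score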
PTK2B oligo ant – antagonists of Pyk2 self-association, primary screen, Q293 cells, FERM NanoBiT luminescence, HTS | Protein-tyrosine kinase 2-beta (Homo sapiens), Q14289 | active compounds read low | z-score (the deposit names both 25 µM and 10 µM) | 99,000 tested, 0.83% active;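 active = Z-score of -3 or lower, scaled per plate to the spread of control and sample wells; inactive = z-score above -3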;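 also: negative z-score means lost luminescence so less FERM oligomerization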
Target sequence (Q14289 whole entry, looked up): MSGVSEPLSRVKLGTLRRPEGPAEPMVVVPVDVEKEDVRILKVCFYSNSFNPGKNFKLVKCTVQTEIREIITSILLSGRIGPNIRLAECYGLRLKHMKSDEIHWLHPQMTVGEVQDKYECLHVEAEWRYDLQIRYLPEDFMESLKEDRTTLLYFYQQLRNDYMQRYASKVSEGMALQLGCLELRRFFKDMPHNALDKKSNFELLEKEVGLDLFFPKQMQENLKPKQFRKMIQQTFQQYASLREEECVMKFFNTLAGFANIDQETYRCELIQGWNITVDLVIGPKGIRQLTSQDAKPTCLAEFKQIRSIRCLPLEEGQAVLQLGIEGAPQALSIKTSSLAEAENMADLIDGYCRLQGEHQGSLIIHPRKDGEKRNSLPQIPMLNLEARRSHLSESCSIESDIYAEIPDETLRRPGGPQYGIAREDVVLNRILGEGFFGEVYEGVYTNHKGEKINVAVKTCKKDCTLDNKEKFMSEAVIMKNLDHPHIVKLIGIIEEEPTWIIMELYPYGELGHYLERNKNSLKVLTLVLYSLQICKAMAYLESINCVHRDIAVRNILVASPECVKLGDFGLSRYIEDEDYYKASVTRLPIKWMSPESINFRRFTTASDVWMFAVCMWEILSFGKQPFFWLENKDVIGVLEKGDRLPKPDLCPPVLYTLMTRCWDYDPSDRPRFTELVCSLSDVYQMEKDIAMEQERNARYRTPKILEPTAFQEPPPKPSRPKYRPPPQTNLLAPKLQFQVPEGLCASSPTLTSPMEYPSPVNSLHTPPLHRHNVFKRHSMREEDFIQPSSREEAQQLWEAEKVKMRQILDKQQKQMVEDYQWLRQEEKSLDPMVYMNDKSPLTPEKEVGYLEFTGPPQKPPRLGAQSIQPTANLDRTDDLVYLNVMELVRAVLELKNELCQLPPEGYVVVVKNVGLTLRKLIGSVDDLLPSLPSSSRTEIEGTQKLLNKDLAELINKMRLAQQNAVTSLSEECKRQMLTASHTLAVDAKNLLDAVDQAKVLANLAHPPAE
M1 ag confirm – rat M1 muscarinic receptor agonists, confirmation, CHO-M1 cells, Fluo-4 calcium, duplicate retest | shares compounds with M1 ag | Fluo-4 calcium fluorescence, agonist mode; actives lie on both sides | fluorescence change (max-min) at 10 µM | 1,700 tested, 19% active | AID 1488, 2009;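 active = fluorescence change differs from the solvent-only DMSO control mean at a set confidence level in both duplicate runs; inconclusive = differs from solvent-only control mean in just one of two runs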;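 also: an EC20 dose of acetylcholine follows compound addition during the same imaging run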
M4 agonist ctr – agonist activity at rat M4 receptor, confirmation, counter-screen for M1 allosteric modulator project, cell-based, agonist mode. shares compounds with M1 ag. fluorescence change (max-min) at 10 µM. AID 1741, 2009. CHO M4/Gqi5 cells, Fluo-4 calcium fluorescence; actives lie on both sides. 1,700 tested, 9% active;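 active = fluorescence change differing from the plate's solvent-only control wells at 99.7% confidence in both duplicates, whether higher or lower; inconclusive = differs from solvent controls in only one of two duplicates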
Numbers stand for hits; n = inactive; u = inconclusive; x = no result given. Compounds with a hit are over-represented: about 7.1% of the library has one in this group of screens.

SMILES	M1 antag	M1 ag	Cav32 inh	PTK2B oligo ant	M1 ag confirm	M4 agonist ctr
CCC(=O)N(CC)c1nc(-c2ccc(OC)cc2)cs1	n	46	n	n	u	-75
COc1ccc(CNC(=O)CSc2ncnc3nc[nH]c23)cc1	n	31.2	n	n	u	n
CCCCCCOC(=O)C(C#N)c1nc2ccccc2nc1N1CCN(C)CC1 (centres undefined)	1.9	5.1	n	n	n	u
CCOC(=O)CC1=C(C(=O)OCC)C(c2ccc(OC)cc2OC)C(C#N)=C(N)O1 (centres undefined)	n	6.99	n	n	n	n
COc1cc(NC(=O)c2cc3c(C)nc4ccccc4c3o2)cc(OC)c1OC	n	3.51	n	x	n	n
O=C(CSc1nnc(Cc2cccs2)n1C1CCCCC1)N1CCCc2ccccc21	-2.15	3	-7.17	n	n	n
CO/N=C(/CNC(=O)c1ccc(Cl)cc1Cl)c1ccc(Cl)cc1	x	x	x	n	x	x
c1cncc(-c2nc(Oc3ccc(-c4nnco4)cc3)c3c4c(sc3n2)CCCC4)c1	n	n	x	x	x	x
CCOC(=O)N1CCN(c2ncnc3c2[nH]c2ccc(OC)cc23)CC1	n	2.11	n	n	u	n
Nc1ccccc1C#Cc1cnccn1	x	x	n	x	x	x
CCN(CC)CC#CC(C)OCOCC#CCOC (centres undefined)	n	-4.07	n	n	u	n
N#Cc1nc(COc2ccc(F)cc2)oc1N1CCC(Cc2ccccc2)CC1	n	9.3	x	n	n	n
COc1ccccc1OCC(=O)c1[nH]c(C)c(C(C)=O)c1C	n	8.63	n	n	n	n
Cc1nc2ccccc2c(=O)n1/N=C/c1cn(-c2ccccc2)nc1-c1cccs1	n	3.5	-4	n	u	n
CCOc1ccc(C2C=C(c3ccccc3)Nc3ncnn32)cc1 (centres undefined)	n	25	n	x	202	n
Cc1cc(C)cc(NC(=O)CN2CCc3ccccc3C2)c1	x	x	n	n	x	x
COc1cc(-c2ccc3oc(-c4ccsc4)c(C#CC4(O)CCCCC4)c3c2)cc(OC)c1OC	x	x	n	x	x	x
COc1ccc(CCN(Cc2cccs2)S(=O)(=O)c2ccc(-n3cnnn3)cc2)cc1OC	n	4.5	x	n	u	-66
CCOC(=O)c1sc(NC(=O)CSc2nc(C)cc(-c3ccccc3)n2)c(C#N)c1C	x	x	n	n	x	x
CC(C)(C)OC(=O)N1CCC2(CC1)Oc1ccc(F)cc1C(=O)C21CC(c2ccccc2)=NO1 (centres undefined)	x	x	n	x	x	x
CCC(C)COC(=O)C(C#N)c1nc2ccccc2nc1N1CCCCC1 (centres undefined)	n	n	n	n	x	x
O=S(=O)(c1cccc(-c2nnc(SCc3ccc(Cl)cc3)o2)c1)N1CCCCC1	n	n	n	n	x	x
CCn1c(COc2ccccc2C)nnc1SCC(=O)Nc1cc(C)on1	n	n	n	n	x	x
O=C1COc2ccc(C(=O)CSc3nnc(-c4cccs4)n3Cc3ccccc3)cc2N1	n	n	n	n	x	x
Cc1cc(=O)oc2ccc(OCC(=O)N(Cc3ccc(F)cc3)Cc3ccco3)cc12	-2.4	6.4	-5.1	n	u	n
SMILES	M1 antag	M1 ag	Cav32 inh	PTK2B oligo ant	M1 ag confirm	M4 agonist ctr
O=C(NCCN1CCN(c2ccccc2F)CC1)c1cccn2c(=O)c3ccccc3nc12	n	6.7	n	n	n	n
COc1ccc(-c2nnc3ccc(SCC(N)=O)nn23)cc1OC	n	n	n	n	x	x
CCCCNC(=O)C(C#N)c1nc2ccccc2nc1N1CCCC1 (centres undefined)	n	54	x	x	856	750
O=c1c2ccccc2nc(SCc2cn3ccsc3n2)n1-c1ccccc1	x	x	x	n	x	x
O=C(CN(Cc1ccccc1Cl)C(=O)Cn1nnc(-c2cccs2)n1)NCC1CCCO1 (centres undefined)	n	7.7	n	n	n	n
CCOC(=O)C(CC)n1cnc2c(cnn2-c2ccc(Cl)cc2)c1=O (centres undefined)	-6.2	55	n	n	n	n
CCSc1nnc(NC(=O)CSc2ncccn2)s1	n	n	n	n	x	x
CCCn1c(SCCc2ccccc2)nc2c1c(=O)[nH]c(=O)n2C	n	4.7	n	n	u	n
CCN1C(=O)c2cccc3c(NC(=O)c4ccccc4)ccc1c23	x	x	n	n	x	x
CC1(C)c2ssc(=S)c2-c2ccccc2N1C(=O)c1ccco1	n	n	n	n	x	x
CSc1nc2[nH]c3c(c2c2ncnn12)CCCC3	n	8.1	x	n	u	n
CCOC(=O)c1cc2c(=O)n3cccc(C)c3nc2n(CCCOC)c1=NC(=O)c1cccnc1	n	2.4	n	n	n	n
CCOc1c(Cl)cc(CNCC(C)C)cc1Cl	x	x	x	n	x	x
CC(Oc1ccc(Cl)cc1)C(=O)Nc1nccs1 (centres undefined)	n	n	n	n	x	x
CCS(=O)(=O)N1CCC(C(=O)N2CCc3ccccc3C2)CC1	n	n	x	n	x	x
CCN(CC)CCN1C(=O)C(=O)/C(=C(/O)c2ccncc2)C1c1ccccc1F (centres undefined)	n	35	n	n	n	u
O=C(/C=C/c1ccccc1Cl)NCCc1ccccc1	x	x	n	n	x	x
NNC(=O)CNC(c1ccccc1)c1cc(Br)ccc1NC(=O)c1ccccc1Br (centres undefined)	x	x	n	n	x	x
COc1cc(Cl)c(S(=O)(=O)NCc2ccccn2)cc1Cl	x	x	n	n	x	x
Cc1noc(C)c1C(=O)OCC(=O)NCCC1=CCCCC1	n	n	n	n	x	x
CC(C)CN1C(=O)c2ccc(C(=O)Nc3ccncc3)cc2C1=O	n	5.18	n	n	n	n
CCn1c(COc2cccc(OC)c2)nnc1SCC(=O)Nc1cccc(OC)c1	n	3.03	n	n	n	n
Cn1c(C(=O)Nc2ccccc2)cc2sccc21	x	x	n	n	x	x
CCCCNC(=O)c1onc(CSc2ccc(F)c(F)c2)c1C(=O)O	x	x	n	x	x	x
C/C(=N/NC(=O)c1ccc(Br)o1)C(C)C	x	x	x	n	x	x
COc1cccc2sc(=NC(=O)c3ccc(S(=O)(=O)N4CCOCC4)cc3)n(C)c12	n	n	x	x	x	x
C=CCn1c(=O)/c(=C/c2ccc(Cl)cc2)s/c1=C(/C#N)c1nnc2n1CCCCC2	n	4.3	n	n	u	u
COCCNc1ncnc2c1cnn2Cc1ccc(Cl)cc1	n	3.13	n	n	u	n

Screening data: PubChem, several laboratories
